# From paper PMC4336329 (PLoS ONE, 2015)
# Hit rate of the full screen: of about 310,000 compounds, about 14,000 (4.5%) showed an effect of 50% or more. The effect is printed as a negative number. The list comes from a sample in which strong results are over-represented; it also holds similar structures and randomly drawn compounds.
# Molecular target: human ether-à-go-go-related gene (hERG) potassium channel (human, UniProt Q12809)
# Assay: primary screen, population patch clamp on CHO cells stably expressing hERG; higher = less effect of the substance
# 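Further: peak tail current of the secondary pulse compared with the same well before compound.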
# Chain of human ether-à-go-go-related gene (hERG) potassium channel (Q12809 whole entry, looked up): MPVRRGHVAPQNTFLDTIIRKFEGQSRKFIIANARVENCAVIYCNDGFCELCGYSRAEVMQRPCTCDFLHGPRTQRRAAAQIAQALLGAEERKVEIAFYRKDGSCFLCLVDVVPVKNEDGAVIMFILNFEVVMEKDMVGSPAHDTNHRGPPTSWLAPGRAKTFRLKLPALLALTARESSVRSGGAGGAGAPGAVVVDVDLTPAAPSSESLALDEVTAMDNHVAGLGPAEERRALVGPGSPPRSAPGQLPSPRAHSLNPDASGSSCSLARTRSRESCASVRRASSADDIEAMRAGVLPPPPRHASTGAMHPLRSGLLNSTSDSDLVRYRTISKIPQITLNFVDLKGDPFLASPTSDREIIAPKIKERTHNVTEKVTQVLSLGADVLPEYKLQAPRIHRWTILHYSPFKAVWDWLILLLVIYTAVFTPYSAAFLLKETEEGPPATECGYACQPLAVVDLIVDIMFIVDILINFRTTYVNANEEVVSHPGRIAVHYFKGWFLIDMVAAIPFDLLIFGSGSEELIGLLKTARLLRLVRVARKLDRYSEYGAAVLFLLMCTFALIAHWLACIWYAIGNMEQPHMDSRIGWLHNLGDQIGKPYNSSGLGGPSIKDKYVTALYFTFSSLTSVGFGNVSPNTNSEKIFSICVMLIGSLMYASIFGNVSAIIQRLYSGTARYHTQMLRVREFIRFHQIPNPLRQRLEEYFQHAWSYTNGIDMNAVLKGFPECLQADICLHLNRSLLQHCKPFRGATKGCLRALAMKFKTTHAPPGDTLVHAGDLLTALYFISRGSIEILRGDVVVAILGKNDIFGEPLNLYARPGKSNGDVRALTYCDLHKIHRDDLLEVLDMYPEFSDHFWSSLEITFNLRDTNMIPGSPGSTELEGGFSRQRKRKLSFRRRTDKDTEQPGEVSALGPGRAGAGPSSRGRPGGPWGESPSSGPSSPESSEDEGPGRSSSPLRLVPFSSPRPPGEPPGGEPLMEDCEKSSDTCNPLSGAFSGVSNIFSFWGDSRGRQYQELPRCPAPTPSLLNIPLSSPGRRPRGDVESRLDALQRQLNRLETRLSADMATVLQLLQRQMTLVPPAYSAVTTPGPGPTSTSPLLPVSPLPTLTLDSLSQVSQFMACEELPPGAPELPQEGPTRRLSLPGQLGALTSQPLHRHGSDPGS
row,Compound,"hERG current change (%, negative = inhibition) at 10uM [%]"
1,COc1ccc(C2=NOC(Cn3nc(C(=O)NCc4ccccc4OC)cc3-c3ccccc3)C2)cc1 (stereo not drawn),-16.2
2,COc1cccc(CC(Cc2nc3ccccc3[nH]2)c2nc3ccccc3[nH]2)c1 (stereo not drawn),-33
3,CCC(=O)NCCn1c(C)cc2ccccc21,-0.267
4,CCn1c(SC(C)C(=O)N2CCOCC2)nc2sc(C)c(C)c2c1=O (stereo not drawn),3.37
5,COc1ccc(N(CC(=O)Nc2cc(Cl)ccc2OC)C2=NC3CS(=O)(=O)CC3S2)cc1 (stereo not drawn),-7.35
6,CCOC(=O)C(C)Oc1ccc2c(C)cc(=O)oc2c1C(C)=O (stereo not drawn),-13.8
7,CSCc1ccc(C(=O)NC(C)c2ccc(-n3ccnc3)cc2)cc1 (stereo not drawn),-56
8,COc1nc(NC(C)(C)C)nc(Oc2ccc(=O)n(C)n2)n1,16.8
9,Cc1ccc(NC(=O)CSCC(=O)N2CCN(Cc3ccc4c(c3)OCO4)CC2)cc1,-25.9
10,Cc1ccc(C(=O)NNC(=O)C2CCN(c3nc(C)cc(C)n3)CC2)cc1,4.83
11,CCc1ccc2[nH]c(=O)c(CN(CCN(CC)CC)C(=O)NC3CCCCC3)cc2c1,-66.6
12,N#Cc1cc([N+](=O)[O-])ccc1N1CCCC1,-38
13,COCC(=O)NC1CCN(CC(=O)Nc2ccc(OC)cc2[N+](=O)[O-])CC1,-2.46
14,Cc1ccc(NC(=O)CSc2nnc(C(F)(F)F)n2C)cc1[N+](=O)[O-],-73.6
15,CCn1c(CO)nc2c1c(=O)[nH]c(=O)n2Cc1ccccc1,17.7
16,COC(=O)C1=C[C@@H](C(=O)OC)[C@@H]2C3=C(C(=O)[C@]2(C)NC(=O)c2ccccc2)[C@H](C)n2c(=O)n(-c4ccccc4)c(=O)n2[C@@H]3C1,7.6
17,Nc1ccccc1-[n+]1c(-c2ccccc2)cc(-c2ccccc2)cc1-c1ccccc1.[O-][Cl+3]([O-])([O-])[O-],-50.9
18,COc1ccc(N(CC(=O)Nc2ccc(F)c(F)c2)S(=O)(=O)c2c(C)n[nH]c2C)cc1,18.5
19,CCc1c(C)c(C#N)c2nc3ccccc3n2c1NCc1ccco1,-35.4
20,O=C(COc1ccccc1[N+](=O)[O-])Nc1ccccc1N1CCCC1,-29.1
21,O=[N+]([O-])c1ccc(N2CCN(c3cccc(Cl)c3)CC2)cn1,-63.2
22,O=C(c1ccco1)N1CCN(S(=O)(=O)/C=C/c2ccccc2)CC1,-38.3
23,COc1ccc(NC(=O)C23CC4CC(C2)CC(n2cnc(Br)n2)(C4)C3)c(OC)c1,-23.4
24,Cc1cc(C)nc(NS(=O)(=O)c2ccc(N/C=C/C(=O)c3ccc(Cl)c(Cl)c3)cc2)n1,25.6

row,Compound,"hERG current change (%, negative = inhibition) at 10uM [%]"
1,CC(=O)c1cccc(CN2CCC(CO)(CCOc3ccccc3)CC2)c1,-41.5
2,Cc1cc(Cl)ccc1NC(=O)Cn1cncn1,14.3
3,CCOC(=O)c1c(C)oc2ccc(NS(=O)(=O)c3cccs3)cc12,6.47
4,O=C1CC(c2ccccc2)CCc2sccc2N1 (stereo not drawn),-5.86
5,COc1ccc(S(=O)(=O)N2CCOCC2)cc1C(=O)N(C)CCOc1ccc(Cl)cc1,-79.8
6,CC(C(=O)NCc1ccccc1)N1CCN(c2ccc(F)cc2)CC1 (stereo not drawn),-18.9
7,Cc1ccccc1C(=O)Nc1ccnn1C1CCN(Cc2cccnc2)CC1,-77.4
8,CCN(CC)S(=O)(=O)c1ccc(Cl)c(C(=O)Nc2cc(C)nn2-c2ccccc2)c1,-26.3
9,N=c1c(C(=O)NCC2CCCO2)cc2c(=O)n3ccccc3nc2n1Cc1ccco1 (stereo not drawn),-78.7
10,Cc1ccccc1Cn1c2ccccc2c2cnn(CC(=O)NCCCN3CCN(C)CC3)c(=O)c21,-3.23
11,CCCNC(=O)CNC(=S)N(Cc1ccccc1F)C1CCCCC1,-10.8
12,Cc1ccc(NC(=O)C(c2ccccc2)N2CCN(CC(=O)NC3CC3)CC2)cc1 (stereo not drawn),-18.1
13,CCOC(=O)C1CCCN(CCC(C)c2ccccc2)C1 (stereo not drawn),-36.5
14,O=C(C[n+]1ccn(CCCNP2(=O)C=C(c3ccccc3)OC(c3ccccc3)=C2)c1)c1ccccc1.[Br-],-22.8
15,CC(C)CCNc1nc(N)c([N+](=O)[O-])c(N2CCCCCC2)n1,12.1
16,O=[N+]([O-])/C=C1/NCCN1Cc1ccc(Cl)nc1,-1.96
17,CCN(CC)C(=O)C1CCCN(C/C=C/c2ccccc2)C1 (stereo not drawn),-40.8
18,COc1cc(/C=N\NC(=O)c2ccc(C)nc2)ccc1OC(=O)c1ccc2c(c1)OCO2,-7.08
19,COCCNC(=O)C(OC(=O)C1=Cc2ccccc2OC1)C(C)C (stereo not drawn),10.3
20,Cc1cc(C)[n+](-c2ccc(Oc3ccccc3)c(S(=O)(=O)[O-])c2)[nH]1,13.6
21,O=P1(Nn2cnnc2)C=C(c2ccccc2)OC(c2ccccc2)=C1,-20.8
22,O=C(O)c1ccc[nH]c1=S,10.3
23,O=C(Cc1ccc(F)cc1)NC1CCS(=O)(=O)C1 (stereo not drawn),9.36
24,COc1cc(C2NCC(c3ccc(Cl)cc3Cl)c3c2[nH]c2ccccc32)cc(OC)c1OC.Cl (stereo not drawn),7.58
